Screening data deposited in PubChem BioAssay by National Center for Advancing Translational Sciences (NCATS).
Pf Dd2 inh = qHTS Primary assay for Inhibitors of Plasmodium falciparum Dd2 growth in vitro. P. falciparum Dd2 growth, SYBR Green, 72 h. AID 1347417, 2020. 4.3% of 120,000 active. Potency, µM (top dose mostly 28.9 µM), without a hit: top-dose activity, negative = inhibition, most hits filed as inhibitors; active = well fitted inhibition curve with a large enough effect;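 also: plate controls were DMSO vehicle for no effect and reference drug for full effect; nearly all actives have a fitted effect of over 65% in size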
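Infected erythrocytes (Dd2, 0.3% parasitemia, 2.5% hematocrit final) are added to compound in RPMI-1640/Albumax II medium, grown 72 h at 37C in low oxygen, then lysed with saponin/Triton-X containing SYBR Green and read by fluorescence.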
* = called active by the depositor; i = inactive; [ ] = dose if it differs, or a comment. The sample as a whole holds a higher share of hits than the screen did. Potency is read from the fitted curve at half-maximal effect.

SMILES | Pf Dd2 inh
COc1ccc(N(C)C(=O)c2nn(-c3ccc(C)cc3)c(=O)n(C)c2=O)c(OC)c1 | 10%
CC(=O)N1CCN(C(=O)CCc2ccnc(N3CCOCC3)c2)CC1 | 24%
CC(=O)Nc1ccccc1-c1nc2ccccc2n(Cc2cccc(Br)c2)c1=O | -18%
Cc1ccc(NC(=O)CCc2c(C)nc3c(-c4ccccc4)c(C)nn3c2C)c(C)c1 | 9%
O=C(NCc1ccco1)N1CCOc2ccc(CN3CCc4ccccc4C3)cc2C1 | -18%
O=C1NC(=NC2CCCC2)C2(CCN(Cc3ccccc3)C2)N1c1cc(F)cc(F)c1 (stereo not drawn) | 1.4µM*
CCC(CC)c1cc([C@H]2CN3CC[C@H]2C[C@@H]3CNC(C)=O)nc(-c2ccncc2)n1 | 2µM*
CCC(C(=O)Nc1ccc(C(=O)OC)cc1)n1nc(-c2ccc(C)c(C)c2)ccc1=O (stereo not drawn) | -1%
N#Cc1cccc(C(=O)N2C[C@@H](Oc3ccccc3)C[C@H]2C(=O)N2CCCC2)c1 | -9%
FC(F)(F)c1ccc(CN2CCn3c(nnc3-c3cccnc3)C2)cc1 | 102%
NC(=O)[C@H](Cc1cccs1)NC(=O)[C@@H]1C[C@@H](NC(=O)c2cnccn2)CCN1C(=O)c1ccco1 | i
CCC(CC)C(=O)NC[C@H]1C[C@@H]2CCN1C[C@@H]2c1cc(-c2ccco2)nc(C)n1 | -30%[44.1 µM]
CCOc1ccccc1NC(=O)Nc1nnc(N2CCCCCC2)s1 | -26%
CCn1cc(-c2ccncc2)cc1C(=O)NCc1ccc(SC)cc1 | i
O=C(Nc1ccccc1Cl)c1cc(S(=O)(=O)N2CCC3(CC2)OCCO3)ccc1F | 41%[0.594 µM]
Cc1cnc(C(=O)NC2C[C@H]3CC[C@@H](C2)N3C(=O)Cc2ccccc2)cn1 (stereo partly drawn) | -16%
CCOC(=O)c1ccccc1NC(=O)N(Cc1ccc(C)cc1)Cc1cccn1-c1nnc(N2CCCC2=O)s1 | -19%
Cc1ccc(NC(=O)CSc2nc(-c3ccco3)cc(C(F)(F)F)n2)cc1C | -29%
Cn1nccc1CCNC(=O)[C@H]1CNC[C@H](C(=O)N2CCOCC2)C1 | -2%
COc1ccc(-c2cc([C@H]3CN4CC[C@H]3C[C@@H]4COC(=O)NC3CCCCC3)nc(C)n2)cc1 | i
Cc1nn(CC(=O)NCc2ccccc2Cl)c(=O)c2nn(-c3ccccc3)c(C)c12 | 11%
Cn1c(Cn2cccn2)nnc1C1CCCN(C(=O)c2cccc(F)c2)C1 (stereo not drawn) | 6%
CCCCCn1c(=O)[nH]c2cc(C(=O)Nc3ccc(OC)c(OC)c3)ccc2c1=O | i
CS(=O)(=O)N(Cc1cccnc1)C1CN(C(=O)c2ccc3cc[nH]c3c2)C1 | 5%
O=C(NC1CC1)c1ccc2nnc(-c3cccnc3)n2c1 | 24%[44.1 µM]
SMILES | Pf Dd2 inh
COc1ccc(C(=O)NC[C@H]2C[C@@H]3CCN2C[C@@H]3c2cc(-c3ccc(N(C)C)cc3)nc(C)n2)cc1 | i
CC1CCN(S(=O)(=O)c2ccc3c(c2)N(CC(=O)NCC(C)c2ccccc2)C(=O)CO3)CC1 (stereo not drawn) | -3%
O=C(Cn1ncc2c3ccccc3n(Cc3ccccc3)c2c1=O)Nc1ccccc1C(F)(F)F | i
CCOc1ccc(C(=O)NCCn2cc(SCC(=O)Nc3ccccc3)c3ccccc32)cc1 | 4.5µM*
CN1C(=O)C2(CCN(Cc3ccc(C(F)(F)F)cc3)C2)c2ccccc21 (stereo not drawn) | i
CNc1nccc(N2CCC(CC(=O)N3CCN(c4ccccc4C)CC3)CC2)n1 | -40%
Cc1cnc(C2CCC2)n1CCNC(=O)c1cc(C2CC2)[nH]n1 | -4%
Cc1ccc(-c2nc3ccccc3s2)cc1NC(=O)COc1ccccc1 | 13%
CCc1ccc(CN2CCC(CO)(CN3CCCC3)CC2)cc1 | 7.1µM*
Cc1nnc(C(C)NC(=O)C2CCN(C(=O)C3CCCC3)CC2)o1 (stereo not drawn) | 9%
COc1ccc(NC(=O)CCCSc2nc(-c3ccco3)cc(C(F)(F)F)n2)cc1 | 85%
COc1ccc2c(c1)C1(CCN(C(=O)CCc3ccccc3)C1)C(=O)N2C (stereo not drawn) | -2%
CC1(c2ccccc2)CCCN(c2cncc(C(=O)N3CCOCC3)n2)C1 (stereo not drawn) | 11µM*
Cc1ccc2c(c1)N(C(=O)N1CCC(C(=O)NCc3cccs3)CC1)CC(C)O2 (stereo not drawn) | 105%[5.79 µM]
CCCC(=O)N1Cc2ccccc2CC2(CCCN2Cc2ccncc2)C1 (stereo not drawn) | 8.9µM*
CN1CCCN(S(=O)(=O)c2cccc(Cl)c2)c2ccccc21 | 11µM*
CN(C)C(C(=O)N1CCN(Cc2nccn2C)CC1)c1cccc(F)c1 (stereo not drawn) | -5%
Cc1cnc(CN(C)c2cc(C3CC(O)C3)nc(N)n2)[nH]1 (stereo not drawn) | 7%
CS(=O)(=O)N[C@H]1[C@H](O)[C@H](O)C[C@@H]1c1ccccc1 | -6%[44.1 µM]
COCC(=O)N[C@H]1C[C@@H](Cc2cc(-c3ccccc3)on2)C1(C)C | 7.9µM*
